Where “and” joins values, the source holds several entries; their conditions need not be identical. Equal entries are not always repeated. Screen size: about 340,000 compounds; about 12,000 (3.5%) were called active. Where a call stands in place of a potency, no number is given. About 18% were inconclusive and are not listed. The call rests on the fitted dose curve; in most records, active means well fitted inhibition curve with a large enough effect; inconclusive means small, poorly fitted or top-dose-only effect, or another doubt; inactive means no such curve, though single readings can be large or run the other way. The full list was thinned out, with actives kept by preference. Some compounds were tested as several samples or in several runs, with calls that do not always agree.
experiment: qHTS Assay for Inhibitors of Hepatitis C Virus (HCV); settings: Huh7.5.1 HCVcc-Cre infection, luciferase reporter, 44 h; series mostly up to 41.8 µM
From the text: Hepatitis C virus (HCV) infects about 200 million people in the world. Many infected people progress to chronic liver disease including cirrhosis with a risk of developing liver cancer. To date, there is no effective vaccine for hepatitis C. Current therapy based on interferon is only effective in about half of the patients and is associated with significant adverse effects. The fraction of people with HCV who can complete a successful treatment is estimated to be no more than 10 percent. Recent development of direct-acting antivirals against HCV, such as protease and polymerase inhibitors, is promising but still requires combination with peginterferon and ribavirin for maximal efficacy. In addition, these agents are associated with high rate of resistance and many have significant side effects. Due to the lack of a culture system for infectious HCV, the search for new HCV drugs has been greatly hampered. […] High-throughput screening (HTS) with an infectious HCV system would cover the complete spectrum of potentially druggable targets in all stages of HCV lifecycle, and would have more biological relevance than other cell-based assays. Moreover, targeting several key processes in the viral life cycle may not only increase antiviral efficacy; more importantly, it may also reduce the capacity of the virus to develop resistance to the compound. The goal of this project is to identify novel HCV inhibitors as new therapies for hepatitis C, using a highly sensitive and specific assay platform which is based on a HCV infectious cell culture system established in the laboratory and adapted for high-throughput HCV drug screen. NIH Chemical Genomics Center [NCGC] NIH Molecular Libraries Probe Centers Network [MLPCN] MLPCN Grant: MH095511 Assay Submitter (PI): Jake Liang, NIDDK
The assay will start with plating 1,000 cells/well in 3 µL volume and culture for 4 h. Then 23 nL of compounds from the library collection will be added to each well, followed by adding 2.5 µL of HCVcc-Cre virus (~ 0.5 moi) and further cultured for 44 h before the luciferase assay. A volume of 4.5 µL luciferase substrates will be added to each well and the plates will be incubated at room temperature for 15 min. and then read for 15 sec. for the luciferase activity

| Compound | Potency | activity change, negative = inhibition |
| --- | --- | --- |
| O=C(Nc1nc(-c2ccc3c(c2)OCO3)cs1)c1ccncc1 | 12.6 µM (active) |  |
| O=C(CCNS(=O)(=O)c1ccc(Br)cc1)NCC1CCCO1 (configuration not stated) | inactive |  |
| CCc1nn(CCCN2CCN(c3cccc(Cl)c3)CC2)c(=O)n1CCOc1ccccc1 | 10 µM (active) |  |
| COC(=O)[C@H](C)NC(=O)Nc1ccc(OC(F)(F)F)cc1 | inactive |  |
| COC(=O)c1ccc(NCc2cc(O)ccc2O)cc1 | 5.01 µM (active) |  |
| Cc1ccc(S(=O)(=O)N2[C@@H](c3cccc(Cl)c3)C(C(=O)O)=CC[C@H]2c2ccc(Cl)c(Cl)c2)cc1 | inactive |  |
| CC(=O)Nc1cccc(C(=O)Nc2nc(C)cs2)c1 | inactive |  |
| CC(C)(C)OC(=O)C[C@@H]1C/C=C\C[C@H](CC(=O)N[C@@H](CO)Cc2ccccc2)C(=O)N[C@H](Cc2ccccc2)COC1=O | inactive |  |
| Cc1cc(C)cc(NC(=O)C2CCCN(S(=O)(=O)c3ccc4[nH]c(=O)ccc4c3)C2)c1 (configuration not stated) | inactive |  |
| CN(C)CCn1c2c(c(SCC(=O)Nc3ccccc3C(F)(F)F)nc1=O)CCCC2 | inactive |  |
| CCN(C(=O)COC(=O)CCC(=O)c1cccs1)C1CCCCC1 | inactive |  |
| Nc1c(-c2ccccc2)nnn1Cc1ccccc1 | inactive |  |
| CN(C)CCN(C(=O)CN1C(=O)c2ccccc2C1=O)c1nc2cc3c(cc2s1)OCCO3 | inactive |  |
| CC(=O)N1CCc2c(sc(NC(=O)CCS(=O)(=O)c3ccc(C)cc3)c2C(N)=O)C1 | inactive |  |
| O=C(Nc1ccc(Cl)cn1)c1cnn2cccnc12 | inactive |  |
| O=C(Nc1ccc(N2CCOCC2)cc1)c1ccc2c(c1)OCO2 | inactive |  |
| C[C@H](CO)N1C[C@H](C)[C@@H](CN(C)C(=O)Nc2ccc3c(c2)OCO3)Oc2c(cccc2N(C)C)C1=O | inactive |  |
| CC(C)(C)C(=O)Nc1cccc(-c2ccc[nH]2)n1 | inactive |  |
| CCOC(=O)c1sc(=S)n2c1[nH]c(=O)c1ccc(C(=O)OC)cc12 | inactive |  |
| COc1ccc(CS(=O)/C(Cl)=C(/Cl)C(=O)Nc2ccc(OC)nc2)cc1 (configuration not stated) | 4.47 µM (active) |  |
| CCOC(=O)C[C@H]1c2ccc(C(F)(F)F)cc2S(=O)(=O)N1c1ccccc1 | inactive |  |

| Compound | Potency | activity change, negative = inhibition |
| --- | --- | --- |
| CCCOc1ccc(C(=O)CCC(=O)OC(C)C(=O)Nc2ccc(NC(C)=O)cc2)cc1 (configuration not stated) | inactive |  |
| CNC(=O)c1cccc2nc3ccccc3nc12 | 11.2 µM (active) |  |
| N#Cc1c(-c2ccccc2)c(-c2ccccc2)n[nH]c1=O | inactive |  |
| Cn1c(CNC(=O)c2ccco2)nnc1SCC(=O)N1CCN(c2ccccc2)CC1 | inactive |  |
| Cc1cccc(NC(=O)N2CC3CC(C2)c2cccc(=O)n2C3)c1 (configuration not stated) | inactive |  |
| O=C(c1ccccc1[N+](=O)[O-])N1CCC2(CC1)OCCO2 | inactive |  |
| COc1cccc(OC)c1C(=O)NC(=S)N1C[C@H]2C[C@H](C1)c1cccc(=O)n1C2 | inactive |  |
| COc1ccc(/C=C(\NC(=O)c2ccccc2)C(=O)NCCN2CCOCC2)cc1OC | inactive |  |
| O=C(c1ccc(Cl)c(S(=O)(=O)N2CCCCC2)c1)N1CCCCCC1 | inactive |  |
| CCn1c(/C=N/NC(=O)c2ccc(OC)cc2)nc2ccccc21 | 17.8 µM (active) |  |
| COc1ccc(Cl)cc1NC(=O)CN1CCN(C(=O)N2CCOCC2)CC1 | inactive |  |
| O=C1C=CN2CCCC2CC1 (configuration not stated) | inactive |  |
| O=C(c1cccc(C(=O)N2CCN(c3ccc(F)cc3)CC2)c1)N1CCN(c2ccc(F)cc2)CC1 | 11.2 µM (active) |  |
| CCOC(=O)Cn1c(SC)nc2sc3c(c2c1=O)CC(C)(C)OC3 | inactive |  |
| Nn1c(SCC(=O)Nc2nccs2)nnc1-c1ccco1 | inactive |  |
| CC(C)(C)c1ccc(Oc2ccc(N)cc2)cc1 | 3.55 µM (active) |  |
| CCCCN(CC)CCCNC(=O)CS(=O)(=O)Cc1nc(-c2cccc(OC)c2)oc1C | inactive and 20 µM (active) |  |
| C[C@H](NS(=O)(=O)c1ccc(Cl)cc1)C(=O)OCC(=O)N1CCOCC1 | inactive |  |
| Cc1cc2nnc(SCC(=O)N3CCN(c4ccccc4)CC3)n2c(N)n1 | inactive |  |
| O=C1N/C(=C/c2cccn2-c2ccccc2)C(=O)N1c1cccc(Cl)c1 | inactive |  |
| O=C(NCCC1=CCCCC1)c1ccc(-n2cncn2)cc1 | inactive |  |

| Compound | Potency | activity change, negative = inhibition |
| --- | --- | --- |
| O=C(NCCS(=O)(=O)NCc1ccc(Cl)cc1)c1ccccc1 |  | 6.73% [at 8.37 µM] (inactive) |
| O=C(NCCC(=O)N1O[C@@H]2C=C[C@H]1C2)OCC1c2ccccc2-c2ccccc21 | inactive |  |
| O=C(c1ccc(N2CCOCC2)c([N+](=O)[O-])c1)N1CCN(c2ccccc2F)CC1 | inactive |  |
| CN(C)c1ccc(/C=N/Nc2cc(N3CCOCC3)nc(N3CCOCC3)n2)cc1 | 3.98 µM (active) |  |
| CCC(C)(C)n1nnnc1C(c1ccccc1OC)N1CCSCC1 (configuration not stated) | inactive |  |
| O=C(COC(=O)c1n[nH]c2ccccc12)Nc1ccccc1Br | inactive |  |
| O=C(/C=C/c1cccc([N+](=O)[O-])c1)OCC(=O)N1CCOCC1 | inactive |  |
| CCCCCCSc1ccc([C@@H]2[C@@H]3C(=O)N(CC)C(=O)[C@@H]3[C@]3(C(=O)OC)CCCCN23)cc1OC | inactive |  |
| COc1ccc(-n2nc(C(=O)NCC(=O)N3CCC(C(N)=O)CC3)c3ccccc3c2=O)cc1OC | inactive |  |
| Nc1ccccc1SCc1cc([N+](=O)[O-])cc2c1OCOC2 | inactive |  |
| Cc1ccc(C)c(C(=O)COC(=O)Cn2[nH]c(=O)c3ccccc3c2=O)c1 | inactive |  |
| C=CCC[C@@H](Cc1ccc(F)cc1)C(=O)O[C@H](CNC(=O)[C@H](CC=C)CC(=O)N(CCO)Cc1ccccc1)c1ccccc1 | 8.91 µM (active) |  |
| COCCn1c(SCc2nc3cc(OC)c(OC)cc3c(=O)[nH]2)nnc1-c1ccncc1 | inactive |  |
| C#CCOCCOCCOCCNc1nc(N2CCN(C(=O)Cn3cc(CCO)nn3)CC2)nc(N2CCN(C(=O)[C@H](CCCCN)n3cc(CCCC)nn3)CC2)n1 |  | -0.907% [at 8.37 µM] (inactive) |
| O=C(N/N=C/c1c[nH]c2ccccc12)c1ccccc1O | inactive |  |
| Oc1c(C(c2ccccn2)N2CCOCC2)ccc2cccnc12 (configuration not stated) | 3.55 µM (active) |  |
| O=C(Cn1cnc2c(OCc3ccccc3)ncnc21)NCc1nc2ccccc2[nH]1 | inactive |  |
| CCCCOC(=O)Cn1c(=N)n(CCN(CC)CC)c2ccccc21 | inactive |  |
| CC(=O)c1c(C)[nH]c(C(=O)OCC(=O)NCCC(C)C)c1C | 11.2 µM (active) |  |
| COc1ccc(S(=O)(=O)N(C)CC(=O)NCCCN2CCOCC2)cc1Cl | inactive |  |
